Measurements taken from the supplement of paper PMC10849652.
Targets with a hit are over-represented here; the source holds about 7,900 in all. About 0.6% of all pairs of compound and target were hits.

Columns and labels:
Assay in all cases: log2 fold change, soluble protein after heating vs DMSO (PISA); higher = thermal stabilisation; K562 cells, 10 uM, 30 min; active = over 0.2 and 3.5 SD of the protein, either way, in both replicates (recomputed)
[1] = compound: CC[C@@H]1C(=O)N(C)c2cnc(Nc3ccc(C(=O)NC4CCN(C)CC4)cc3OC)nc2N1C1CCCC1
Summary of the method: (§1)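 Values are thermal stability changes relative to control samples and are taken from duplicates. They are stated as log2 fold changes. Before quantification by TMTpro 16plex LC-MS/MS with equalised channel sums, K562 cells at 2×10^6 cells/mL were treated with 10 μM compound for 30 min, heated in aliquots for 3 min across 48°C-58°C, pooled, extracted in PBS with 0.5% NP-40 at 4°C, and centrifuged at 21,000xg for 90 min to give the soluble supernatant.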

volasertib = compound: CC[C@@H]1C(=O)N(C)c2cnc(Nc3ccc(C(=O)N[C@H]4CC[C@H](N5CCN(CC6CC6)CC5)CC4)cc3OC)nc2N1C(C)C [volasertib]
Summary of the method: as §1

[2] = compound: CC[C@H](C)N1C=C(C2=C(C=C(C=C21)C3=CN=C(C=C3)N4CCNCC4)C(=O)NCC5=C(C=C(NC5=O)C)C)C
Summary of the method: as §1

epoxomicin = compound: CC[C@H](C)[C@@H](C(=O)N[C@@H]([C@@H](C)O)C(=O)N[C@@H](CC(C)C)C(=O)[C@]1(CO1)C)NC(=O)[C@H]([C@@H](C)CC)N(C)C(=O)C [epoxomicin]
Summary of the method: as §1

[3] = compound: CCn1c(C(=O)N(C2CC2)C2CC2)cc2c3c(ncn3C)c(Nc3cc(C)n(C)n3)nc21
Summary of the method: as §1

[4] = compound: CCn1cc(-c2ccnc3[nH]c(-c4cccc(CN(C)C)c4)cc23)c(-c2ccc(NC(=O)N(C)C)cc2)n1
Summary of the method: as §1

[5] = compound: CN(C)CC(=O)Nc1ccc2[nH]c(=O)c3ccccc3c2c1
Summary of the method: as §1

rosiglitazone = compound: CN(CCOC1=CC=C(C=C1)C[C@H]2C(=O)NC(=O)S2)C3=CC=CC=N3 (racemic) [rosiglitazone]
Summary of the method: as §1

[6] = compound: CN1C2=C(C3=C1C(=O)N(N=C3)CC4=CC(=CC=C4)N)SC(=C2)S(=O)C
Summary of the method: as §1

[7] = compound: CN1CCC(CNc2ccc3ncc(-c4cccc(OC(F)(F)F)c4)n3n2)CC1
Summary of the method: as §1

saracatinib = compound: CN1CCN(CCOc2cc(OC3CCOCC3)c3c(Nc4c(Cl)ccc5c4OCO5)ncnc3c2)CC1 [saracatinib]
Summary of the method: as §1

sotrastaurin = compound: CN1CCN(c2nc(C3=C(c4c[nH]c5ccccc45)C(=O)NC3=O)c3ccccc3n2)CC1 [sotrastaurin]
Summary of the method: as §1

alvocidib = compound: CN1CC[C@H](c2c(O)cc(O)c3c(=O)cc(-c4ccccc4Cl)oc23)[C@H](O)C1 [alvocidib]
Summary of the method: as §1

Tubastatin A = compound: CN1CCc2c(c3ccccc3n2Cc2ccc(C(=O)NO)cc2)C1 [Tubastatin A]
Summary of the method: as §1

[8] = compound: CNC(=O)C1=CC=CC=C1NC2=NC(=NC=C2Cl)NC3=C(C=C(C=C3)N4CCOCC4)OC
Summary of the method: as §1

defactinib = compound: CNC(=O)c1ccc(Nc2ncc(C(F)(F)F)c(NCc3nccnc3N(C)S(C)(=O)=O)n2)cc1 [defactinib]
Summary of the method: as §1

rucaparib = compound: CNCc1ccc(-c2[nH]c3cc(F)cc4c3c2CCNC4=O)cc1 [rucaparib]
Summary of the method: as §1

[9] = compound: CNc1nc(-c2ccc3c(N)n[nH]c3c2)cc(N2C[C@@H](C(=O)NC3CCCCC3)CC[C@H]2C)n1
Summary of the method: as §1

encorafenib = compound: COC(=O)N[C@@H](C)CNc1nccc(-c2cn(C(C)C)nc2-c2cc(Cl)cc(NS(C)(=O)=O)c2F)n1 [encorafenib]
Summary of the method: as §1

[10] = compound: COC(=O)[C@H](CCSC)NC(=O)C1=C(C=C(C=C1)NC[C@H](CS)N)C2=CC=CC=C2
Summary of the method: as §1

Measured: log2 fold change

FAM117A (UniProt Q9C073)
Sequence of UniProt Q9C073 (Q9C073 whole entry, looked up): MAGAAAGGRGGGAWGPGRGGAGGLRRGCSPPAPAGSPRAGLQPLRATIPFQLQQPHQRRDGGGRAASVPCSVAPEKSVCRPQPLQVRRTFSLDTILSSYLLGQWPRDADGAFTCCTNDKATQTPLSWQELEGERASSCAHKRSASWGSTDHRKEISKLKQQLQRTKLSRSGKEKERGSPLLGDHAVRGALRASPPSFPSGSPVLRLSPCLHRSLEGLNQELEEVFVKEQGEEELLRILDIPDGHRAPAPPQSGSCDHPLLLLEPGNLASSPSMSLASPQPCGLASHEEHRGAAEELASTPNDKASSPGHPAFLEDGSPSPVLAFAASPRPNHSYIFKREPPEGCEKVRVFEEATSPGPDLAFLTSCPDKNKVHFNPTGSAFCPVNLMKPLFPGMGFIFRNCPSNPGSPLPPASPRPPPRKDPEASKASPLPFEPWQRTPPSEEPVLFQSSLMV
inactive: [1] 0.001 | volasertib 0.129 | [2] 0.071 | epoxomicin 0.091 | [3] 0.006 | [4] -0.025 | [5] 0.028 | rosiglitazone 0.015 | [6] -0.008 | [7] -0.182 | saracatinib -0.019 | sotrastaurin 0.009 | alvocidib -0.077 | Tubastatin A 0.058 | defactinib -0.141 | rucaparib -0.079 | [9] 0.083 | encorafenib -0.023 | [10] 0.009
active: [8] -0.268

ELOVL5 isoform 2 (UniProt Q9NYP7)
Sequence of UniProt Q9NYP7 (Q9NYP7 whole entry, looked up): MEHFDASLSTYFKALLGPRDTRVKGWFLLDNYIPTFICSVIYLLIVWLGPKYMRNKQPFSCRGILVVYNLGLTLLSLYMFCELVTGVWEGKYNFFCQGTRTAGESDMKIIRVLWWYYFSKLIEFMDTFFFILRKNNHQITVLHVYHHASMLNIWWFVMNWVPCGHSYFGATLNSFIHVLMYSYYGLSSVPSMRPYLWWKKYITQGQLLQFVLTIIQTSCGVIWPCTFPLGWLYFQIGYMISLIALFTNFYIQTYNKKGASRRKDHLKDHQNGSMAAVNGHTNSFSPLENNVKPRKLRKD
inactive: [1] -0.227 | volasertib -0.164 | [2] 0.026 | epoxomicin -0.034 | [3] 0.049 | [4] -0.206 | [5] 0.021 | rosiglitazone 0.122 | [6] -0.044 | saracatinib -0.037 | sotrastaurin -0.084 | alvocidib -0.021 | Tubastatin A -0.085 | [8] -0.032 | defactinib -0.016 | rucaparib -0.026 | [9] -0.135 | encorafenib 0.132 | [10] -0.048
active: [7] -0.691

ETNK1 (UniProt Q9HBU6)
Sequence of UniProt Q9HBU6 (Q9HBU6 whole entry, looked up): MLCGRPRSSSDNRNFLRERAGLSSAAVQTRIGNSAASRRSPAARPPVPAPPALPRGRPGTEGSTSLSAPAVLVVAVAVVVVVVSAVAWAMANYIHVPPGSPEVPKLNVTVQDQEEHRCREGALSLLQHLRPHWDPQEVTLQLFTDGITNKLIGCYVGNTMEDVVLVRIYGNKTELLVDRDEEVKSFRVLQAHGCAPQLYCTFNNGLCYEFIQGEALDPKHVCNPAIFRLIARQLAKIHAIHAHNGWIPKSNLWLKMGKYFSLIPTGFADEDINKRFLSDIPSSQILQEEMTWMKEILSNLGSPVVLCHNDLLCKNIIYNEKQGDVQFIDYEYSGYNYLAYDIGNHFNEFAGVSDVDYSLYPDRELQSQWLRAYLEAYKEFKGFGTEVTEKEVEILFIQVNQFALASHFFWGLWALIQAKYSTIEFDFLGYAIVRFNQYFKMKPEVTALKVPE
active: rucaparib 0.295
inactive: [1] 0.021 | volasertib -0.24 | [2] 0.021 | epoxomicin 0.157 | [3] -0.03 | [4] 0.059 | [5] 0.121 | rosiglitazone 0 | [6] -0.14 | [7] 0.041 | saracatinib -0.037 | sotrastaurin -0.045 | alvocidib -0.028 | Tubastatin A 0.092 | [8] 0.053 | defactinib -0.001 | [9] -0.039 | encorafenib -0.007 | [10] -0.027

EED, A0A5F9ZI63
inactive: [1] -0.052 | volasertib -0.055 | [2] -0.159 | epoxomicin -0.032 | [3] -0.001 | [4] 0.068 | [5] -0.099 | rosiglitazone 0.054 | [6] 0.045 | [7] 0.209 | saracatinib 0.008 | sotrastaurin -0.065 | alvocidib 0.037 | Tubastatin A -0.041 | [8] -0.057 | defactinib -0.04 | rucaparib 0.125 | [9] -0.052 | encorafenib 0.025 | [10] -0.05

DDOST (UniProt P39656)
Sequence of UniProt P39656 (P39656 whole entry, looked up): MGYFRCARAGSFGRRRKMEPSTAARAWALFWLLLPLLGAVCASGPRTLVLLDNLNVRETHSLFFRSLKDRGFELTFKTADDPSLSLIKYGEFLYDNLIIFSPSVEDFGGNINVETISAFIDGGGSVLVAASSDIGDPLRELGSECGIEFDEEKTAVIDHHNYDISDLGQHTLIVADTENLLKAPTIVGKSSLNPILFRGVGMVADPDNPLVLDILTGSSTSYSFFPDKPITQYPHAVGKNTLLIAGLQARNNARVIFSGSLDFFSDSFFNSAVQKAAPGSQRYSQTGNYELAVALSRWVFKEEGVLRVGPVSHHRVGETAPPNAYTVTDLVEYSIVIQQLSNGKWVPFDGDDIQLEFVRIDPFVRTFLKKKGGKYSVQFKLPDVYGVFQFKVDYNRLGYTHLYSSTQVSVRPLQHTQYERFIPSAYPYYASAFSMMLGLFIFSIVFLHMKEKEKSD
inactive: [1] 0.006 | volasertib -0.102 | [2] -0.014 | epoxomicin -0.014 | [3] 0.015 | [4] 0.052 | [5] -0.031 | rosiglitazone -0.007 | [6] 0.019 | [7] 0.089 | saracatinib -0.015 | sotrastaurin -0.03 | alvocidib 0.013 | Tubastatin A 0.021 | [8] 0.008 | defactinib 0.042 | rucaparib -0.029 | [9] -0.005 | encorafenib 0.059 | [10] -0.002

CTSV (UniProt O60911)
inactive: [2] -0.054 | epoxomicin -0.007 | [3] 0.033 | [4] 0.084 | [5] 0.012 | rosiglitazone -0.013 | [6] -0.081 | saracatinib -0.049 | sotrastaurin 0.195 | alvocidib 0.012 | Tubastatin A 0.016 | [8] 0.048 | defactinib 0.011 | rucaparib -0.056 | [9] 0.062 | encorafenib 0 | [10] 0.02
active: [1] -0.719 | volasertib -0.993 | [7] -1.29

CWC27 (UniProt Q6UX04)
Sequence of UniProt Q6UX04 (Q6UX04 whole entry, looked up): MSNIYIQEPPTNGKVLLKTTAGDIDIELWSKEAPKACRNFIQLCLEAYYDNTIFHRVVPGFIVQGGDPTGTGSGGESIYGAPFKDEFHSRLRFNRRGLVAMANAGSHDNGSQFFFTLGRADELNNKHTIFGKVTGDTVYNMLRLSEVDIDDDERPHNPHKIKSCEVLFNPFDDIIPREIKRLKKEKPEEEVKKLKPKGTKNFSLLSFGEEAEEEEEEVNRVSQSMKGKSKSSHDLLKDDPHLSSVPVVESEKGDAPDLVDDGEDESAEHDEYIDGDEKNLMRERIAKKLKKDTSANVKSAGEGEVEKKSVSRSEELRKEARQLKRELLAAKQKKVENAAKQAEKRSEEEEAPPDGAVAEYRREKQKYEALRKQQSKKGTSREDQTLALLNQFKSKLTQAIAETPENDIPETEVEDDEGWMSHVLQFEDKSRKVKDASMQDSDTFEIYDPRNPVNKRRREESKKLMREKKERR
active: volasertib -0.421
inactive: [1] -0.103 | [2] 0.086 | epoxomicin 0.094 | [3] -0.089 | [4] 0.117 | [5] 0.066 | rosiglitazone 0.143 | [6] -0.011 | [7] -0.091 | saracatinib 0.01 | sotrastaurin -0.093 | alvocidib 0.011 | Tubastatin A 0.012 | [8] 0.022 | defactinib -0.139 | rucaparib -0.001 | [9] -0.064 | encorafenib 0.068 | [10] -0.04

EEF1G isoform 2 (UniProt P26641)
Sequence of UniProt P26641 (P26641 whole entry, looked up): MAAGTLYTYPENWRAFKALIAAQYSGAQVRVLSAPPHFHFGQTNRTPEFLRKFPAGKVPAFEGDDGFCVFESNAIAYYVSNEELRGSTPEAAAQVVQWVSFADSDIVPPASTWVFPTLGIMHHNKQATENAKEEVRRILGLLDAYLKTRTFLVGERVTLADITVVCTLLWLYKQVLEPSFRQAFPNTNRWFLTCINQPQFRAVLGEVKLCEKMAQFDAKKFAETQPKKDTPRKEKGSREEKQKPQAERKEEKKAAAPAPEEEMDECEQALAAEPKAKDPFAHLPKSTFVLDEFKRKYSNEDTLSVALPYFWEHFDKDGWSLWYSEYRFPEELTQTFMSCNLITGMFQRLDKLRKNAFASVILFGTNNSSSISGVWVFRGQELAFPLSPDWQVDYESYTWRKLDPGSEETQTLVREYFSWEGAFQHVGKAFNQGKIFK
inactive: [1] -0.164 | [2] 0.075 | epoxomicin 0.008 | [3] -0.012 | [4] -0.005 | [5] 0.022 | rosiglitazone 0.005 | [6] 0.011 | [7] 0.016 | saracatinib -0.012 | sotrastaurin -0.041 | alvocidib -0.044 | Tubastatin A -0.008 | [8] 0.075 | defactinib -0.051 | rucaparib 0.045 | [9] 0.02 | encorafenib 0.076 | [10] -0.047
active: volasertib -0.364

EIF4A1 (UniProt P60842)
inactive: [1] -0.106 | [2] 0.079 | epoxomicin 0.001 | [3] 0.001 | [4] -0.052 | [5] 0.047 | rosiglitazone 0.06 | [6] -0.046 | [7] -0.126 | saracatinib -0.029 | sotrastaurin -0.138 | alvocidib -0.088 | Tubastatin A 0.049 | [8] -0.03 | defactinib -0.116 | rucaparib 0 | [9] 0.012 | encorafenib 0.071 | [10] -0.05
active: volasertib -0.273

DBR1 (UniProt Q9UK59)
inactive: [1] 0.037 | volasertib 0 | [2] 0.008 | epoxomicin -0.018 | [3] -0.017 | [4] 0.015 | [5] -0.019 | rosiglitazone -0.002 | [6] -0.034 | [7] 0.015 | saracatinib 0.048 | sotrastaurin 0.019 | alvocidib -0.002 | Tubastatin A -0.012 | [8] -0.033 | defactinib -0.012 | rucaparib -0.007 | [9] -0.004 | encorafenib -0.012 | [10] -0.011

ERCC2 (UniProt P18074)
Sequence of UniProt P18074 (P18074 whole entry, looked up): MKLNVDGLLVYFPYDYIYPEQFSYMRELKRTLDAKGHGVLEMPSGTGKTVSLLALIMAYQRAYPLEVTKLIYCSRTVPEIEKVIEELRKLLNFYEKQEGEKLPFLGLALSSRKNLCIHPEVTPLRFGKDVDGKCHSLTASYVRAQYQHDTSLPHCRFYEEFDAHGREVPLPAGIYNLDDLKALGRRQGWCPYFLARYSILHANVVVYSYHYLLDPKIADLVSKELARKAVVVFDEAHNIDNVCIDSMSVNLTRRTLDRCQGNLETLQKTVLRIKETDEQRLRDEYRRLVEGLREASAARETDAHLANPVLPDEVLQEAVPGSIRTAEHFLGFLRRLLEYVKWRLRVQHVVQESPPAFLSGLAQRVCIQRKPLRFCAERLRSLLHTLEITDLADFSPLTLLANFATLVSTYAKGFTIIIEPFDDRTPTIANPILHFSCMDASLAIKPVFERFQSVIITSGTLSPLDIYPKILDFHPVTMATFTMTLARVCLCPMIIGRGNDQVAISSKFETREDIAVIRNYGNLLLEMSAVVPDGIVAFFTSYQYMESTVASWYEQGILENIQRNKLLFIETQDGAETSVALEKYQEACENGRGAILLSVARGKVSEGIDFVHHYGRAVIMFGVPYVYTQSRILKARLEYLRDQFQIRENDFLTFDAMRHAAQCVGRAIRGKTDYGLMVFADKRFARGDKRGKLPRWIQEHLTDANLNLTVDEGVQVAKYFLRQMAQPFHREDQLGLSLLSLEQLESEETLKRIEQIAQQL
inactive: [1] -0.015 | volasertib -0.258 | [2] 0.043 | [3] 0.003 | [4] -0.076 | [5] -0.019 | rosiglitazone 0.007 | [6] 0.013 | [7] -0.153 | saracatinib -0.016 | sotrastaurin -0.035 | alvocidib -0.062 | Tubastatin A 0.051 | [8] -0.01 | defactinib -0.094 | rucaparib -0.013 | [9] -0.027 | encorafenib 0.177 | [10] -0.005
active: epoxomicin 0.326

EXOC1 (UniProt Q9NV70)
Sequence of UniProt Q9NV70 (Q9NV70 whole entry, looked up): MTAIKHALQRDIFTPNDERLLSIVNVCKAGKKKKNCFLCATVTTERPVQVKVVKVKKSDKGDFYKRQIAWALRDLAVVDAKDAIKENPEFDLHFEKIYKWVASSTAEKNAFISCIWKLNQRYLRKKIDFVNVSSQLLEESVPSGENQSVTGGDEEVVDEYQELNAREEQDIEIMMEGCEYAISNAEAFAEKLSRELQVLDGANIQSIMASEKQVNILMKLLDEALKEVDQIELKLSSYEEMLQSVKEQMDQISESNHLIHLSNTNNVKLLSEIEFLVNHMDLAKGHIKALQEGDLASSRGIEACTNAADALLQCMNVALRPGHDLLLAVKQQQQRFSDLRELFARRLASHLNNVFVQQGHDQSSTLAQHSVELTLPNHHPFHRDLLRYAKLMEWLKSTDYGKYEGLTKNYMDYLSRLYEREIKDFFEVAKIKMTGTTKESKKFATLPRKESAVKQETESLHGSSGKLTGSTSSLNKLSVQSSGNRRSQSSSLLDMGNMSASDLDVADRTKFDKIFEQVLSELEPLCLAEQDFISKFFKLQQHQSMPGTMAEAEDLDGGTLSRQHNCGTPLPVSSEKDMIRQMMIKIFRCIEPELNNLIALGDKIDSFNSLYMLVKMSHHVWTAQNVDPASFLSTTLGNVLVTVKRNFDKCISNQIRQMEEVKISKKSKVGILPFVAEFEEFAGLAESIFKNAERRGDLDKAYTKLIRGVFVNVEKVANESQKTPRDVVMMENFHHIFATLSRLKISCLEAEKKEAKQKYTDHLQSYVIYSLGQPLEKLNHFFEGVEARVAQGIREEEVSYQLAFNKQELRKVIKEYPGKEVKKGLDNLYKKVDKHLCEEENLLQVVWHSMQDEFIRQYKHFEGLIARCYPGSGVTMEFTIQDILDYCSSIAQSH
inactive: [1] -0.219 | volasertib -0.44 | [2] 0.077 | epoxomicin -0.012 | [3] -0.081 | [4] 0.023 | [5] 0.084 | rosiglitazone 0.115 | [6] 0.1 | [7] -0.319 | saracatinib 0.013 | sotrastaurin -0.249 | alvocidib -0.04 | Tubastatin A 0.038 | [8] -0.002 | defactinib -0.074 | rucaparib 0.172 | [9] 0.066 | encorafenib 0.06 | [10] -0.081

ECPAS (UniProt Q5VYK3)
active: volasertib -0.602 | epoxomicin 0.614
inactive: [1] -0.188 | [2] 0.093 | [3] -0.097 | [4] -0.029 | [5] 0.079 | rosiglitazone 0.041 | [6] 0.026 | [7] -0.143 | saracatinib -0.055 | sotrastaurin -0.124 | alvocidib -0.033 | Tubastatin A 0.038 | [8] 0.012 | defactinib -0.06 | rucaparib 0.09 | [9] 0.027 | encorafenib 0.122 | [10] -0.045

DDX5 (UniProt P17844)
Sequence of UniProt P17844 (P17844 whole entry, looked up): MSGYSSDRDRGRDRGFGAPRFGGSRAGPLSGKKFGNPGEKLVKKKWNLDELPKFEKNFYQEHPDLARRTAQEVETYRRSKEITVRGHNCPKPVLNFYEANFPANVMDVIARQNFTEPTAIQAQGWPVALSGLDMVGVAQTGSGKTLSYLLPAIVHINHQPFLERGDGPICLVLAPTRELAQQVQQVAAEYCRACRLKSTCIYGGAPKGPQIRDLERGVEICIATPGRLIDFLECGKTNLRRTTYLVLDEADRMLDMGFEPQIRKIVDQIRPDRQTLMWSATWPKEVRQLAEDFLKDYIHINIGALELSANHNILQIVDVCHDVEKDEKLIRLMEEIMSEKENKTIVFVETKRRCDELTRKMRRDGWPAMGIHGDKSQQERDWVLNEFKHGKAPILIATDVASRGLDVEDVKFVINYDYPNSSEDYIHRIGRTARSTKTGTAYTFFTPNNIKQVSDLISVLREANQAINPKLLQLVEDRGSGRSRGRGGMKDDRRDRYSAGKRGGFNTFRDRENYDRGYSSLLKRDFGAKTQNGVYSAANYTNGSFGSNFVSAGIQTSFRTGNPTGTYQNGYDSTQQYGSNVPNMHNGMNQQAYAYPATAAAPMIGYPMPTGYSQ
inactive: [2] 0.103 | epoxomicin 0.149 | [3] -0.115 | [4] -0.083 | [5] 0.101 | rosiglitazone 0.066 | [6] 0.018 | [7] 0.019 | saracatinib -0.055 | sotrastaurin -0.206 | alvocidib -0.07 | Tubastatin A 0.041 | [8] 0.025 | defactinib -0.206 | rucaparib -0.075 | [9] -0.021 | encorafenib 0.14 | [10] -0.085
active: [1] -0.426 | volasertib -0.589

EIF2S3 (UniProt P41091)
inactive: [1] 0.076 | volasertib 0.073 | [2] 0.026 | epoxomicin -0.144 | [3] 0.009 | [4] 0.055 | [5] -0.034 | rosiglitazone -0.02 | [6] 0.068 | [7] 0.049 | saracatinib -0.016 | sotrastaurin 0 | alvocidib 0.057 | Tubastatin A -0.006 | [8] -0.02 | defactinib 0.114 | rucaparib 0.124 | [9] 0.033 | encorafenib 0.04 | [10] -0.002

DMAC1 (UniProt Q96GE9)
Sequence of UniProt Q96GE9 (Q96GE9 whole entry, looked up): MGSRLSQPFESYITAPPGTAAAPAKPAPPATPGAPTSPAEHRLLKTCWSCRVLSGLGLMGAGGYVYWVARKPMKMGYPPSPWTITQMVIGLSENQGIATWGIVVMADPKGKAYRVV
active: saracatinib -0.509
inactive: [1] 0.269 | volasertib 0.016 | [2] -0.038 | epoxomicin -0.084 | [3] 0.057 | [4] -0.041 | [5] 0.001 | rosiglitazone -0.025 | [6] -0.007 | [7] 0.015 | sotrastaurin 0 | alvocidib -0.003 | Tubastatin A 0.031 | [8] -0.077 | defactinib -0.048 | rucaparib -0.124 | [9] 0.005 | encorafenib -0.105 | [10] -0.019
